This is part of a sample that, as a whole, favours compounds with a hit. Of some 83,000 tested, about 20% had one in any assay.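 Percent growth is the endpoint: 0 to 100 indicates growth inhibition (40 means 60% inhibition), 0 means no net growth, and negative values indicate cell death.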 Active and inactive are the calls of the source. Rule for the calls: active = growth percent below 10; inactive = the rest.
Legend:
Test in all cases: NCI-60 one-dose screen, 48 h (100 = growth as untreated, 0 = no growth, -100 = all killed)
[1] = test system: DU-145 prostate; conditions: 10 µM unless noted
[2] = test system: K-562 leukemia; conditions: 10 µM unless noted
[3] = test system: MALME-3M melanoma; conditions: 10 µM unless noted
[4] = test system: MDA-MB-231 breast; conditions: 10 µM unless noted
[5] = test system: SF-268 CNS; conditions: 10 µM unless noted
[6] = test system: SF-295 CNS; conditions: 10 µM unless noted
[7] = test system: SF-539 CNS; conditions: 10 µM unless noted
[8] = test system: UACC-257 melanoma; conditions: 10 µM
[9] = test system: M14 melanoma; conditions: 10 µM unless noted
[10] = test system: HCT-15 colon; conditions: 10 µM unless noted
[11] = test system: HT29 colon; conditions: 10 µM unless noted
[12] = test system: SNB-75 CNS; conditions: 10 µM unless noted
[13] = test system: SNB-19 CNS; conditions: 10 µM unless noted
[14] = test system: U251 CNS; conditions: 10 µM unless noted
[15] = test system: PC-3 prostate; conditions: 10 µM unless noted
[16] = test system: SK-MEL-5 melanoma; conditions: 10 µM unless noted
[17] = test system: UACC-62 melanoma; conditions: 10 µM unless noted
[18] = test system: LOX IMVI melanoma; conditions: 10 µM unless noted
[19] = test system: SK-MEL-28 melanoma; conditions: 10 µM unless noted
[20] = test system: RXF 393 renal; conditions: 10 µM unless noted

Measured: growth

COc1ccc2oc3c4[nH]c5ccccc5c4c4c(c3c2c1)C(=O)N(O)C4=O
inactive: [1] 101% | [2] 98.3% | [3] 105% | [4] 95.7% | [5] 100% | [6] 106% | [7] 98% | [8] 106% | [9] 102% | [10] 105% | [11] 104% | [12] 89.1% | [13] 95.2% | [14] 106% | [15] 85.8% | [16] 101% | [17] 94.6% | [18] 116% | [19] 106%

CC[C@@](C)(NC(=O)C(C)(C)NC(=O)[C@@H](NC(=O)[C@@H]1CCCN1C(=O)C(C)(C)NC(=O)[C@H](CC(C)C)NC(=O)CNC(=O)C(C)(C)NC(=O)[C@@H](NC(=O)C(C)(C)NC(=O)[C@H](CCC(N)=O)NC(=O)[C@H](C)NC(=O)C(C)(C)NC(=O)[C@H](C)NC(=O)C(C)(C)NC(=O)[C@@H]1CCCN1C(=O)C(C)(C)NC(C)=O)C(C)C)C(C)C)C(=O)N[C@@H](CCC(N)=O)C(=O)N[C@@H](CCC(N)=O)C(=O)N[C@H](CO)Cc1ccccc1
active: [3] -21.3% [4.25 µM] | [12] 3.47% [4.25 µM] | [16] -39.8% [4.25 µM] | [18] 4.55% [4.25 µM]
inactive: [1] 30.9% [4.25 µM] | [2] 29.1% [4.25 µM] | [4] 32.4% [4.25 µM] | [20] 29.1% [4.25 µM] | [5] 31.6% [4.25 µM] | [6] 86.6% [4.25 µM] | [7] 28.7% [4.25 µM] | [9] 65.9% [4.25 µM] | [10] 98% [4.25 µM] | [11] 17.4% [4.25 µM] | [13] 21% [4.25 µM] | [14] 33.1% [4.25 µM] | [15] 16.2% [4.25 µM] | [17] 47.5% [4.25 µM] | [19] 27.5% [4.25 µM]

CC(=O)NC(C)(C)C(=O)N1CCC[C@H]1C(=O)NC(C)(C)C(=O)N[C@@H](C)C(=O)NC(C)(C)C(=O)N[C@@H](C)C(=O)N[C@@H](CCC(N)=O)C(=O)NC(C)(C)C(=O)N[C@H](C(=O)NC(C)(C)C(=O)NCC(=O)N[C@@H](CC(C)C)C(=O)NC(C)(C)C(=O)N1CCC[C@H]1C(=O)N[C@H](C(=O)NC(C)(C)C(=O)NC(C)(C)C(=O)N[C@@H](CCC(N)=O)C(=O)N[C@@H](CCC(N)=O)C(=O)N[C@H](CO)Cc1ccccc1)C(C)C)C(C)C
inactive: [1] 62.9% [4.25 µM] | [2] 42.8% [4.25 µM] | [3] 57.1% [4.25 µM] | [4] 77.7% [4.25 µM] | [20] 82.7% [4.25 µM] | [5] 64.3% [4.25 µM] | [6] 55.1% [4.25 µM] | [7] 62.2% [4.25 µM] | [9] 68.5% [4.25 µM] | [11] 71% [4.25 µM] | [12] 33.4% [4.25 µM] | [13] 52.5% [4.25 µM] | [14] 62.3% [4.25 µM] | [15] 28.3% [4.25 µM] | [16] 38.2% [4.25 µM] | [17] 95.8% [4.25 µM] | [18] 84.3% [4.25 µM] | [19] 65.3% [4.25 µM]

COc1ccc(N)cc1C(=O)Nc1cccc(-c2cc(=O)c3c(OC)c(OC)c(OC)cc3o2)c1
inactive: [1] 59.1% | [2] 46.6% | [3] 89.4% | [4] 60.2% | [20] 50.4% | [5] 68.3% | [6] 63.8% | [7] 64.4% | [8] 98.9% | [10] 44.7% | [11] 56.5% | [12] 93.1% | [13] 76.6% | [14] 49.9% | [16] 41% | [17] 61.2% | [18] 44.3% | [19] 86.6%

Cc1nc(-c2cc3ccccc3c(N3CCN(C)CC3)n2)cs1
inactive: [1] 109% | [2] 91.5% | [3] 96.5% | [4] 90.3% | [5] 87.3% | [6] 93.1% | [7] 85.2% | [8] 101% | [9] 95.4% | [10] 92.1% | [11] 96.4% | [12] 76.2% | [13] 90.1% | [14] 96.4% | [15] 86.8% | [16] 95.4% | [17] 90.8% | [18] 84.7%

CC(C)C[C@H]1C(=O)O[C@H](C(C)C)C(=O)N(C)[C@@H](C(C)C)C(=O)O[C@H](C(C)C)C(=O)N(C)[C@@H](C(C)C)C(=O)O[C@H](C(C)C)C(=O)N1C
active: [2] 8.19% | [4] 8.5% | [6] 5.53% | [11] 8.39% | [12] 7.5% | [16] -32% | [17] 9.49% | [18] 9.57%
inactive: [1] 24.4% | [3] 18% | [20] 19.1% | [5] 20.4% | [7] 22.3% | [9] 18.5% | [10] 16.6% | [13] 22.4% | [14] 14.1% | [15] 14.5% | [19] 38.2%

O=C1C[C@@H](c2ccccc2)Oc2c(Cc3ccccc3O)c(O)c(Cc3cc(Cc4cc(Cc5ccccc5O)ccc4O)ccc3O)c(O)c21
inactive: [1] 102% | [2] 99.8% | [3] 95% | [4] 82.4% | [20] 94.7% | [5] 85.2% | [6] 102% | [7] 101% | [9] 88.6% | [10] 104% | [11] 128% | [12] 72.7% | [13] 99.7% | [14] 93.7% | [15] 89.1% | [16] 98.6% | [17] 72.7% | [18] 87.2% | [19] 114%

N=c1c2cc(-c3ccccc3)oc2ncn1/N=C/c1ccccc1
inactive: [1] 96.7% | [2] 27.6% | [3] 48.9% | [4] 95.1% | [20] 49.4% | [5] 89% | [6] 84.3% | [7] 85.8% | [8] 85.6% | [11] 73.6% | [12] 67% | [13] 87.5% | [14] 84.7% | [15] 71.9% | [16] 90.8% | [17] 47.6% | [18] 66.3% | [19] 83.4%

COc1cc(O)c2c(c1)[C@H]1O[C@@H]1C[C@H](O)[C@H](O)C(=O)/C=C\C[C@H](C)OC2=O
active: [3] -24.1% | [20] 8.74% | [9] 9.43% | [16] 7.59% | [17] -12.4%
inactive: [1] 55.3% | [2] 29.9% | [4] 48.7% | [5] 74.4% | [6] 81.7% | [7] 61.7% | [10] 28.7% | [11] 12.6% | [12] 87.1% | [13] 81.3% | [14] 72.4% | [15] 66.8% | [18] 32.3%

O=c1c2c(O)cccc2oc2c3c(cc(O)c12)O[C@H]1OC=C[C@@H]31
inactive: [1] 98% | [2] 96.2% | [3] 95.2% | [4] 83.2% | [20] 99.1% | [5] 94.7% | [6] 89.5% | [7] 98.4% | [9] 101% | [10] 87.8% | [11] 88.9% | [12] 85.7% | [13] 96.8% | [14] 92.9% | [16] 81.1% | [17] 81% | [18] 87.4% | [19] 108%

CC[C@@](C)(NC(=O)C(C)(C)NC(=O)[C@@H](NC(=O)[C@@H]1CCCN1C(=O)C(C)(C)NC(=O)[C@H](CC(C)C)NC(=O)CNC(=O)C(C)(C)NC(=O)[C@@H](NC(=O)C(C)(C)NC(=O)[C@H](CCC(N)=O)NC(=O)[C@H](C)NC(=O)C(C)(C)NC(=O)[C@H](C)NC(=O)C(C)(C)NC(=O)[C@H](C)NC(=O)C(C)(C)NC(C)=O)C(C)C)C(C)C)C(=O)N[C@@H](CCC(N)=O)C(=O)N[C@@H](CCC(N)=O)C(=O)N[C@H](CO)CC1CCCCC1
inactive: [1] 35.1% [5 µM] | [2] 32.1% [5 µM] | [4] 32.7% [5 µM] | [20] 23.7% [5 µM] | [5] 32.6% [5 µM] | [6] 81.8% [5 µM] | [7] 18.8% [5 µM] | [9] 58.4% [5 µM] | [10] 101% [5 µM] | [11] 23% [5 µM] | [12] 13.4% [5 µM] | [13] 24.3% [5 µM] | [14] 29.2% [5 µM] | [15] 15.5% [5 µM] | [17] 31.1% [5 µM]
active: [3] -18.4% [5 µM] | [16] -43.5% [5 µM] | [18] 0.772% [5 µM]

COC(=O)[C@@]1(C)CC[C@]2(C)CC[C@]3(C)C(=CC(=O)[C@@H]4[C@@]5(C)Cc6c(n(CC#CCN7CCN(C)CC7)c7ccccc67)C(C)(C)[C@@H]5CC[C@]43C)[C@@H]2C1
inactive: [1] 54.5% | [3] 115% | [4] 67.2% | [5] 86.6% | [6] 85.9% | [7] 91.5% | [8] 106% | [9] 90.6% | [11] 14.4% | [12] 100% | [13] 54.3% | [14] 57.5% | [15] 62.1% | [16] 87.2% | [17] 97.7% | [19] 105%
active: [2] -5.29% | [10] 2.6% | [18] -91.6%

Nc1cc(F)ccc1NC(=O)c1ccc(NC(=O)C/C=C/c2cccnc2)cn1
inactive: [2] 20% | [3] 11.6% | [4] 45.3% | [5] 30.8% | [6] 22.3% | [8] 17.8% | [10] 19.8% | [11] 11.4% | [12] 31.9% | [13] 31.7% | [14] 17.9% | [18] 16.6%
active: [1] -3.71% | [20] -17.5% | [7] 6.21% | [16] -58.1% | [17] 5.97% | [19] -9.71%

From PubChem BioAssay (NCI)
